# Rows were chosen to be rich in hits. Some 4.3% of all compounds tested hit in one or more screens of this group.
# ADAM17 inh = inhibitors of human ADAM17; P78536; recombinant ADAM17, EDANS/DABCYL FRET peptide cleavage; inhibition, % at 6.95 µM; 0.83% of 370,000 active;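 active means inhibition above the mean of compounds lying between control limits plus 3 SD, set per campaign, cut at about 8.5% in these data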;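 further: 0% = DMSO-only wells as the low control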
# ADAM10 inh = inhibitors of human ADAM10; recombinant ADAM10, EDANS/DABCYL FRET peptide cleavage, 3 h; 0.62% of 370,000 active; inhibition, % at 7 µM; AID 720582; O14672;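 active means inhibition above a per-campaign cutoff equal to the mean of compounds falling between control-based bounds plus 3 SD, cut at about 20% in these data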;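 further: 0% = DMSO wells while the 100% control is not disclosed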
# NR3A LBD binder = modulators (binders) of human NR3A ligand-binding domain; NR3A LBD differential scanning fluorimetry, Tm shift; 0% = protein alone, 100% = glycine-bound protein; Tm shift relative to glycine control, % at 25 µM; 2.5% of 340,000 active; AID 1259313;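 active means melting temperature shift of at least 10% of the positive control shift, at one fixed dose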
# HGIII-sPLA2 inh = Blocks human group III sPLA2 activity; Q9NZ20; QFRET BODIPY PC-A2 liposome hydrolysis, fluorescence; inhibition, % at 12.2 µM; 0.56% of 370,000 active;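 active means inhibition above mean plus 3 SD of compounds lying within the high and low control bounds, cut at about 19% in these data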;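 further: 0% = median of test compound wells and 100% = no enzyme DMSO wells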
# Target sequence (Q9NZ20 whole entry, looked up): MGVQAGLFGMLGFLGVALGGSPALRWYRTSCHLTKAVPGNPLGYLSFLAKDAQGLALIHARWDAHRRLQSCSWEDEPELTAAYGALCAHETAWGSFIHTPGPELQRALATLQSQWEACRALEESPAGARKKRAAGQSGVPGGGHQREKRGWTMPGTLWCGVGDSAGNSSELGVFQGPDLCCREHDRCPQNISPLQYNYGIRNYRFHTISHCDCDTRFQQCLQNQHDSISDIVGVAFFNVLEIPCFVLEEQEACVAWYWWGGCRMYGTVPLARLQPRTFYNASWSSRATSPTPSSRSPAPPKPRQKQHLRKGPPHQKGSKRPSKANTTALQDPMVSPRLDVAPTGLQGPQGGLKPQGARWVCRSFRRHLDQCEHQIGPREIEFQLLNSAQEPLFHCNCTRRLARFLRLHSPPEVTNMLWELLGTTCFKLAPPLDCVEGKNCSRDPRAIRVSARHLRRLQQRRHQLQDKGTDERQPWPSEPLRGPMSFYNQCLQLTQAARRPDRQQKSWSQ
# FAS-TE inh = inhibitors of human fatty acid synthase thioesterase domain; P49327; 0.67% of 360,000 active; inhibition, % at 15 µM; AID 602261; recombinant FAS-TE, OMFH fluorogenic substrate, fluorescence endpoint;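 active means compounds whose normalised, plate-corrected inhibition of enzyme fluorescence in the single-dose primary screen is 50% or more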;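 further: 0% = DMSO with enzyme and 100% = substrate without enzyme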
# ADAM10 confirm = confirmation of inhibitors of human ADAM10; ADAM10 QFRET peptide cleavage, EDANS fluorescence; inhibition, % at 6.95 µM; shares compounds with ADAM10 inh; AID 743208; 1% of 2,100 active;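 active means inhibition above about 20% chosen separately for each screening run, limit read from the data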;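 further: 0% = DMSO wells and 100% = marimastat wells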
# ADAM17 counter = counter-screen for ADAM10 exosite inhibitors: inhibitors of human ADAM17. shares compounds with ADAM10 inh. ADAM17 QFRET peptide cleavage, EDANS fluorescence. inhibition, % at 6.95 µM. 0.5% of 2,100 active;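 active means mean triplicate inhibition above the solvent-only control wells' mean plus 3 SD, cut at about 12% in these data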;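 further: 0% = DMSO wells and 100% = marimastat wells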
# ADAM10 ctr = ADAM10 inhibition, counter-screen for ADAM17 exosite hits. 47% of 2,900 active. inhibition, % at 6.95 µM. shares compounds with ADAM17 inh. recombinant ADAM10, EDANS/DABCYL FRET peptide cleavage, 3 h;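 active means mean inhibition over the triplicate runs exceeds the activity threshold set in the earlier primary screen, cut at about 20% in these data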;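 further: 0% = DMSO wells and 100% = marimastat wells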
# ADAM17 confirm = human ADAM17 inhibition, confirmation. shares compounds with ADAM17 inh. recombinant ADAM17, EDANS/DABCYL QFRET peptide cleavage. inhibition, % at 6.95 µM. 65% of 2,900 active;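 active means mean inhibition across replicates above the hit cutoff set in the primary screen, cut at about 8.5% in these data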;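 further: 0% = DMSO wells and 100% = marimastat wells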
# Numbers without * were called inactive; . = no result given; ! = not confirmed by another sample.
SMILES,ADAM17 inh,ADAM10 inh,NR3A LBD binder,HGIII-sPLA2 inh,FAS-TE inh,ADAM10 confirm,ADAM17 counter,ADAM10 ctr,ADAM17 confirm
Cc1onc(-c2c(Cl)cccc2Cl)c1C(=O)N[C@@H]1C(=O)N2[C@@H]1SC(C)(C)[C@@H]2C(=O)O,9.6*!,21*!,-1,-27,-4,0,0,1,3
Cc1onc(-c2ccccc2)c1C(=O)NC(=S)NNC(=O)c1ccc(O)cc1,0,9,-12,9,-5,.,.,.,.
CC(C)C(NS(=O)(=O)c1c(Cl)cccc1Cl)C(=O)OCC(=O)c1c[nH]c2ccccc12 (configuration not stated),15*,28*,23*,-50,3,6,2,19,14*
O=S(=O)(c1ccc(NC(=S)NCCC(c2ccccc2)c2ccccc2)cc1)N1CCOCC1,15*,21*,16*,-27,30,11,4,31*,17*
COc1ccc(OC)c(CN2C(=O)CCCCC2(C)c2nnnn2C2CCCC2)c1 (configuration not stated),-1,-2,.,3,.,.,.,.,.
C[C@H](NC(=O)c1nc[nH]c1C(=O)N[C@@H](Cc1ccccc1)C(=O)OC(C)(C)C)C(=O)OCc1ccccc1,10*,25*,-12,-9,20,9,4,38*,25*
Nc1nnc(SCC(=O)OCC(=O)Nc2ccccc2F)s1,-2,-6,1,2,-3,.,.,.,.
COc1cc(C(O)c2nc(/C=C/c3ccccc3)cs2)ccc1F (configuration not stated),17*,42*,.,-34,18,3,1,22*,11*
CCOC1=C2[C@@H](CN(S(=O)(=O)c3ccccc3C)[C@H]2c2ccc(Cl)cc2)[C@H]2C(=O)N(C3CCCCC3)C(=O)[C@H]2C1,4,-2,.,-17,.,.,.,.,.
CCOc1ccc(-n2c(SC/C=C/c3ccccc3)nnc2-c2ccco2)cc1,7,15,.,-15,.,.,.,.,.
COc1ccc(NC(=S)NC(NC(=O)c2ccc(Cl)cc2Cl)C(Cl)(Cl)Cl)c([N+](=O)[O-])c1 (configuration not stated),8.8*,22*,11*,3,24,10,2,31*,17*
O=C(c1cc(COc2cccc(C(F)(F)F)c2)on1)N1CCC(c2ccccc2)CC1,12*,26*,-7,-16,31,5,2,35*,20*
C=CCc1cccc(CNc2nc3ccccc3n2CCC)c1O,14*,35*,9,-11,39,6,2,42*,23*
O=C(NCC1CC1)c1cc2c(c(-c3cccc(-c4ccccc4F)c3)n1)[C@@H](CCO)N(C(=O)CC1CC1)C2,10*,35*,.,-28,13,2,2,11,9.6*
Cc1cccc(C)c1NC(=O)C1CCN(c2ncccn2)CC1,-8,-37,.,6,.,.,.,.,.
COc1cc(NC(=O)c2ccno2)cc(C(=O)Nc2cccc(C(F)(F)F)c2)c1,12*,28*,8,-12,30,0,0,25*,13*
O=C(CCNS(=O)(=O)c1ccccc1C(F)(F)F)N1CCCCCCC1,0,-8,2,8,-1,.,.,.,.

# Screening data from PubChem.
